Molecules are shown by their SMILES. “And” between values parts separate entries of the source, which are not always exact repeats. Identical values can stand only once. Inconclusive results are not listed. A number with no mark means an inactive call. The source made the active and inactive calls. Calls come from the whole dose curve; as a rule, active = well fitted inhibition curve with a large enough effect; inconclusive = small, poorly fitted or top-dose-only effect; inactive = flat fitted curve, though single readings scatter.

In assay [1] the test system is TAB109. The assay is described as follows: qHTS profiling for inhibitors of Plasmodium falciparum proliferation (AID 504749). The settings on record: P. falciparum in erythrocytes, SYBR Green DNA, 72 h; series mostly up to 28.7 µM. A digest of the protocol: (§1)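 P. falciparum-infected erythrocytes (0.3% parasitemia, 2.5% hematocrit final) were exposed to compounds for 72 h at 37 C in 5% CO2, then lysed with SYBR Green buffer overnight at room temperature; parasite DNA fluorescence was normalized to artemisinin and DMSO controls.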
On the technique in general: Quantitative high-throughput screening tests each substance at several concentrations.

Assay [2] relates to TAB165. Described as above. To be noted: P. falciparum in erythrocytes, SYBR Green DNA, 72 h; series mostly up to 28.7 µM. A digest of the protocol:
as §1

Assay [3] concerns W2. The description is as above. To be noted: P. falciparum in erythrocytes, SYBR Green DNA, 72 h; series mostly up to 28.7 µM. In a few lines:
as §1

The test system of assay [4] is HaCat. The assay is described as follows: Cytotoxic Profiling of Annotated Libraries Using Quantitative High-Throughput Screening (AID 1296008). For max response: % is set by controls: 0 for no effect and ±100 for the full control effect. To be noted: Five cell lines viability, CellTiter-Glo ATP luminescence, 48-72 h; max response: active compounds read low. A digest of the protocol: (§2)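 Compounds were pin-transferred onto cells and incubated 48 or 72 hr at 37 degree Celsius, 95% humidity. CellTiter-Glo was added, plates sat 10 min at room temperature, then ATP-coupled luminescence was imaged as the viability read-out.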
Background: In ATP-based viability assays light output follows the ATP content of the culture.

Assay [5] deals with PC49. The assay is described as follows: qHTS profiling for inhibitors of Plasmodium falciparum proliferation (AID 504749). To be noted: P. falciparum in erythrocytes, SYBR Green DNA, 72 h; series mostly up to 28.7 µM. A digest of the protocol:
as §1

Assay [6] deals with SC27B. The assay is described as above. The settings on record: P. falciparum in erythrocytes, SYBR Green DNA, 72 h; series mostly up to 28.7 µM. In a few lines: as §1
Assay [7] concerns TAB113. The assay is described as above. The settings on record: P. falciparum in erythrocytes, SYBR Green DNA, 72 h; series mostly up to 28.7 µM. In a few lines:
as §1

Assay [8] deals with KB-3-1. The assay is described as follows: Cytotoxic Profiling of Annotated Libraries Using Quantitative High-Throughput Screening (AID 1296008). For max response: % is set by controls: 0 for no effect and ±100 for the full control effect. To be noted: Five cell lines viability, CellTiter-Glo ATP luminescence, 48-72 h; max response: active compounds read low. In a few lines: as §2
Note: nearly all actives have a fitted effect of over 60% in size.
Potency is the fitted concentration of half-maximal effect.

Take `COC(=O)C1=C(C)NC(C)=C(C(=O)OCC(C)C)C1c1ccccc1[N+](=O)[O-]` (stereo not given): the Potency in assay [1] is 8.91 µM (active); in assay [2] it was 10 µM (active); in assay [3], 6.01 µM (active). In addition, the max response in assay [4] is 0.281%.

Turning to `N=c1ccn2c(n1)O[C@H]1[C@H](O)[C@@H](CO)O[C@H]12`, the Potency entry in assay [5], in assay [6], in assay [1], in assay [7], in assay [2] and in assay [3] was “inactive” throughout.

Consider `NC(=O)C(c1ccccc1)(c1ccccc1)[C@@H]1CCN(CCc2ccc3c(c2)CCO3)C1`, for which, in assay [3], the Potency was 1.69 µM (active).

For `O=C1CN(/N=C/c2ccc(-c3ccc([N+](=O)[O-])cc3)o2)C(=O)N1`, the Potency result in assay [6], in assay [1], in assay [7], in assay [2] and in assay [3] was “inactive” throughout.

As for `O=C(O)/C=C/C(O)c1ccc(Cl)cc1` (stereo not given), the Potency result in assay [5], in assay [6], in assay [1], in assay [7], in assay [2] and in assay [3] was “inactive” each time. In addition, the max response in assay [8] is -6.79%.

For `O=c1cc(-c2ccccc2)oc2ccccc12`, the Potency in assay [4] was 34 µM (active); in assay [8], 0.199 µM (active).

As for `CCCCCCOc1ccccc1C(N)=O`, the Potency result in assay [5], in assay [6], in assay [1], in assay [7], in assay [2] and in assay [3] was “inactive” throughout. The max response in assay [4] is -20.5%; in assay [8], 0.591%.

For `O=C(O)COc1ccc(C(=O)c2cccs2)c(Cl)c1Cl`, the Potency entry in assay [5], in assay [6], in assay [1], in assay [7], in assay [2] and in assay [3] was “inactive” in each case. In assay [8], the max response was -1.65% and 4.87%.

As to `Cc1[nH]cnc1CN1CCc2c(c3ccccc3n2C)C1=O`, the Potency result in assay [5], in assay [6], in assay [1], in assay [7], in assay [2] and in assay [3] was “inactive” in each case.

As to `CN(C)[C@@H]1C(=O)C(C(=O)NCN2CCCC2)=C(O)[C@@]2(O)C(=O)C3=C(O)c4c(O)cccc4[C@@](C)(O)C3C[C@@H]12` (stereo not given in full), the max response in assay [4] was -12.7%; in assay [8], 3.68% and -3.42%.

For the compound `Cc1ccccc1CNc1ncnc2c1ncn2C1OC(CO)C(O)C1O` (stereo not given), the Potency entry in assay [5], in assay [6], in assay [1], in assay [7], in assay [2] and in assay [3] was “inactive” in each case.

As for `O=C(O)[C@H](O)[C@@H](O)[C@H](O)[C@H](O)CO`, the Potency entry in assay [5], in assay [6], in assay [1], in assay [7], in assay [2] and in assay [3] was “inactive” throughout. Also, the max response in assay [8] is 1.75% and -7.15%.

Consider `C[S+](CC[C@H](N)C(=O)O)C[C@H]1O[C@@H](n2cnc3c(N)ncnc32)[C@H](O)[C@@H]1O` (stereo not given in full), for which the Potency result in assay [5], in assay [6] and in assay [3] was “inactive” throughout. The max response in assay [8] was 16.4% and -2.48%.

Take `CC[C@H]1OC(=O)[C@H](C)[C@@H](O[C@H]2C[C@@](C)(OC)[C@@H](O)[C@H](C)O2)[C@H](C)[C@@H](O[C@@H]2O[C@H](C)C[C@H](N(C)C)[C@H]2O)[C@](C)(O)C[C@@H](C)C(=O)[C@H](C)[C@@H](O)[C@]1(C)O`: the max response in assay [8] is 12% and -5.16%.

As for `CN1[C@@H](CC(=O)c2ccccc2)CCC[C@H]1C[C@H](O)c1ccccc1`, the results for the Potency in assay [5], in assay [2] and in assay [3] were 7.08 µM (active), 14.1 µM (active) and 5.36 µM (active), respectively.

Take `CCCCC[C@H](O)/C=C/[C@@H]1[C@@H](C/C=C\CCCC(=O)O)[C@@H](O)C[C@H]1O`: the Potency result in assay [5], in assay [6], in assay [1], in assay [7], in assay [2] and in assay [3] was “inactive” throughout.

For `CO/N=C(\C(=O)N[C@@H]1C(=O)N2C(C(=O)O)=C(COC(C)=O)CS[C@H]12)c1csc(N)n1` (stereo in doubt), the max response in assay [8] is -7.91%.

As to `Oc1c(Br)cc(Br)c2cccnc12`, the Potency result in assay [5], in assay [6], in assay [1] and in assay [3] was “inactive” throughout.

In the case of `C=CCN1C(=O)C(CC(C)C)NC1=S` (stereo not given), the Potency entry in assay [5], in assay [6], in assay [1], in assay [7], in assay [2] and in assay [3] was “inactive” throughout.

Take `CC1OC1P(=O)(O)O` (stereo not given): the Potency result in assay [5], in assay [6], in assay [7], in assay [2] and in assay [3] was “inactive” throughout.

For `Nc1nc2ccc([N+](=O)[O-])cc2s1`, in assay [4], the Potency is 27.3 µM (active). The max response in assay [8] was -15.7%.

For the compound `CC[C@H]1OC(=O)[C@H](C)C(=O)[C@H](C)[C@@H](O[C@@H]2O[C@H](C)C[C@H](N(C)C)[C@H]2O)[C@](C)(OC)C[C@@H](C)C(=O)[C@H](C)[C@H]2N(CCCCn3cnc(-c4cccnc4)c3)C(=O)O[C@]12C`, in assay [8], the max response was 6.09% and 49.1%.

On to `C=C(Nc1ccc(OCC)cc1)Nc1ccc(OCC)cc1`, for which the Potency entry in assay [5], in assay [6], in assay [1], in assay [7] and in assay [2] was “inactive” each time. In assay [8], the max response was -11.3% and -9.03%.
